Assay outcomes deposited in PubChem BioAssay by The Scripps Research Institute Molecular Screening Center.
Only some compounds are listed: those with a hit (about 2.9% of all), similar ones and a draw of the others.
PLCg1 inh: blocks human PLC-gamma1 enzyme activity; hit rate 0.84% among 370,000; inhibition, % at 12.2 µM; AID 720700; purified PLC-gamma1, fluorogenic substrate, fluorescence; P19174; in the data active means inhibition above about 9.5%
KLK7 zymogen act: proKLK7 (human) activation, primary screen | AID 652039 | purified proKLK7, EDANS-DABCYL substrate fluorescence; 100% is mature enzyme control, 0% vehicle | hit rate 0.9% among 370,000 | P49862 | activation, % at 7 µM;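 active means activation above the mean of all tested compounds plus 3 SD, computed per campaign excluding outliers beyond control limits, cut at about 13% in these data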
ADAM17 inh: ADAM17 inhibition, QFRET primary screen; recombinant ADAM17, EDANS/DABCYL FRET peptide cleavage; inhibition, % at 6.95 µM; P78536; hit rate 0.83% among 370,000;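 active means inhibition above the mean of compounds lying between control limits plus 3 SD, set per campaign, cut at about 8.5% in these data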;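 further: 0% = DMSO-only wells as the low control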
ADAM10 inh: ADAM10 inhibition, QFRET primary screen; inhibition, % at 7 µM; hit rate 0.62% among 370,000; AID 720582; recombinant ADAM10, EDANS/DABCYL FRET peptide cleavage, 3 h; O14672;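 active means inhibition above a per-campaign cutoff equal to the mean of compounds falling between control-based bounds plus 3 SD, cut at about 20% in these data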;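 further: 0% = DMSO wells while the 100% control is not disclosed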
PLC-beta3 inh: blocks human PLC-beta3 enzyme activity. Q01970. Purified PLC-beta3, fluorogenic substrate, fluorescence. inhibition, % at 12.2 µM. hit rate 0.18% among 370,000; in the data active means inhibition above about 11%;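 further: 0% = median of compound wells on plate and 100% = full blocker control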
ADAM10 ctr: inhibits human ADAM10 in ADAM17 exosite counter-screen; shares compounds with ADAM17 inh; recombinant ADAM10, EDANS/DABCYL FRET peptide cleavage, 3 h; inhibition, % at 6.95 µM; hit rate 47% among 2,900; AID 743256;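 active means mean inhibition over the triplicate runs exceeds the activity threshold set in the earlier primary screen, cut at about 20% in these data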;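 further: 0% = DMSO wells and 100% = marimastat wells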
ADAM17 confirm: confirmation of inhibitors of human ADAM17; recombinant ADAM17, EDANS/DABCYL QFRET peptide cleavage; inhibition, % at 6.95 µM; shares compounds with ADAM17 inh; hit rate 65% among 2,900;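 active means mean inhibition across replicates above the hit cutoff set in the primary screen, cut at about 8.5% in these data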;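 further: 0% = DMSO wells and 100% = marimastat wells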
* marks the source's active call; other numbers are inactive results; i = inactive; . = no result shown.

SMILES | PLCg1 inh | KLK7 zymogen act | ADAM17 inh | ADAM10 inh | PLC-beta3 inh | ADAM10 ctr | ADAM17 confirm
COc1ccc(N2CCN(CC(=O)c3ccccc3)CC2)cc1 | -4 | 0 | -4 | -5 | -9 | . | .
COc1ccc(C2(C)NC(=O)N(CC(=O)Nc3ccc4c(c3)OCO4)C2=O)cc1OC (stereo not drawn) | -3 | -1 | 11* | 12 | -3 | 13 | 9.0*
Cc1ccc(-n2c(-c3ccccc3)c[nH]c2=S)cc1 | 1 | 0 | 5 | 8 | 1 | . | .
CCOC(=O)Cc1csc(NC(=O)CCc2ccccc2)n1 | 2 | 0 | -3 | -1 | -6 | . | .
COC(=O)c1cnc(Nc2nc(C(N)c3ccccc3Cl)cs2)nc1C(F)(F)F (stereo not drawn) | -1 | 0 | 1 | 7 | 7 | . | .
CC(C)NC(=O)N(C)C[C@H]1Oc2ccc(NC(=O)Nc3ccccc3)cc2C(=O)N([C@@H](C)CO)C[C@@H]1C | 4 | 0 | 11* | -4 | 1 | 2 | 5
CSc1ncccc1C(=O)OCC(=O)Nc1ccc(S(=O)(=O)N2CCCC2)cc1 | 1 | 1 | 9.5* | 9 | -1 | 1 | 6
CCOc1ccc(NS(=O)(=O)c2cc(Cl)ccc2OC)cc1 | 5 | 0 | 12* | 14 | 9 | 12 | 7
COc1cccc(NC(=S)N/N=C2/CCCCc3ccccc32)c1 | 2 | -1 | 9.2* | 8 | -3 | 8 | 5
COc1ccccc1CCn1cnc(-c2ccc(F)cc2F)c1CC(C)C | 1 | 1 | 10* | 12 | 4 | 29* | 14*
CCC(C)(C)c1ccc(OCCCC[n+]2cccc(C)c2)c(C(C)(C)CC)c1 | 9 | 0 | 9.4* | 9 | 5 | 11 | 6
COc1ccc([N+](=O)[O-])cc1NC(=O)CSc1ccc2ccccc2c1 | 6 | -1 | 9.6* | 10 | 5 | 21* | 8
Cc1[nH]n(-c2ccccc2)c(=O)c1C(C[N+](=O)[O-])c1ccccc1Cl (stereo not drawn) | 0 | 0 | 0 | 1 | -2 | . | .
NC(=O)[C@H]1CC2(CC(c3cccc(NC(=O)COc4ccc(Cl)cc4)c3)=NO2)CN1C(=O)c1ccccc1C(=O)c1ccccc1 (stereo partly drawn) | 4 | 1 | 8.7* | 13 | 6 | 24* | 15*
O=C(Nc1cccc2c1[nH]c(=O)c1ccccc12)C(F)(F)F | -16 | -1 | -6 | -23 | -29 | . | .
O=C(c1ccc(S(=O)(=O)c2cccc(Cl)c2)c([N+](=O)[O-])c1)N1CCN(Cc2ccccc2)CC1 | 2 | 1 | 10* | 10 | 3 | 25* | 17*
C/C(=C\c1ccc(C(=O)O)cc1)c1ccc2c(c1)C(C)(C)CCC2(C)C | 8 | 0 | 9.0* | 6 | 7 | 6 | 5
Cc1nc(NC(=O)CSc2nc3ccccc3s2)sc1C(=O)N(C)C | -4 | 0 | 10* | 2 | -10 | 10 | 7
CCCCCC(=O)N1CC2(CC(c3cccc(NC(=O)CC(c4ccccc4)c4ccccc4)c3)=NO2)C[C@@H]1C(N)=O (stereo partly drawn) | 2 | 1 | 9.6* | 15 | 1 | 29* | 18*
COc1ccc(C)cc1S(=O)(=O)N(C)CC(=O)Nc1ccc2c(c1)OCO2 | 7 | 0 | 10* | 14 | 5 | 5 | 5
COC(=O)[C@]12CCCCC=C1N(Cc1ccc(OC)cc1)C(=O)[C@@H]2CC(=O)N1CCCCC1 | -1 | 0 | -3 | -3 | -2 | . | .
FC(F)(F)c1cc(CNC2CCC23CCCCC3)ccc1Cl (stereo not drawn) | 1 | . | -1 | 2 | 4 | . | .
CC1(C)CC2CN(Cc3ccccc3)S(=O)(=O)N2C1 (stereo not drawn) | 1 | . | 0 | 1 | 0 | . | .
O=C([C@@H]1C[C@H]1c1ccccc1)N1CC[C@H]2[C@H](CCCN2Cc2cc(F)cc(F)c2)C1 | -2 | 0 | -1 | -3 | 0 | . | .
Cc1ccc(NC(=O)[C@@H]2CC(=O)O[C@@H]2c2ccccc2)c(C)c1 | -3 | 0 | -3 | -3 | -1 | . | .
SMILES | PLCg1 inh | KLK7 zymogen act | ADAM17 inh | ADAM10 inh | PLC-beta3 inh | ADAM10 ctr | ADAM17 confirm
CC(C)CC1NC(=O)c2cc(Cl)ccc2-n2c1nc1cc(F)ccc1c2=O (stereo not drawn) | 8 | 1 | 8.7* | 3 | 7 | 0 | -1
CCOc1ccc(/C=C/C(=O)c2cc(Br)ccc(=O)c2O)cc1 | -18 | 0 | 11* | 8 | -22 | 4 | 22*
CC1(c2nnc(Cc3ccccc3)o2)CC(c2ccc(C#N)cc2)=NO1 (stereo not drawn) | 0 | 0 | 9.0* | -4 | 3 | -4 | 0
COc1ccc(C2c3ccc4ccccc4c3Oc3ncn(CCN4CCOCC4)c(=N)c32)cc1 (stereo not drawn) | 8 | 0 | 9.2* | 18 | 2 | 12 | 8
Cc1ccc(NC(=O)c2ccc3c(c2)OCCO3)cc1S(=O)(=O)Nc1cccc(Cl)c1 | 4 | 0 | 9.8* | 16 | 2 | 21* | 11*
Cc1cc(C(=O)COC(=O)CC2Sc3ccccc3NC2=O)c(C)n1-c1ccc(Br)cc1 (stereo not drawn) | -2 | -1 | 8.8* | 13 | -3 | 7 | 8
CC(=O)Nc1sc2c(c1-c1nc3ccccc3s1)CCCN(C(C)C)C2 | i | . | -38 | -140 | i | . | .
CC(OP(=O)(O)C(NC(=O)[C@H](Cc1ccc(O)cc1)NC(=O)OC(C)(C)C)C(C)C)C(=O)O (stereo partly drawn) | 1 | . | -2 | -2 | 0 | . | .
O=C(/C=C/c1cccs1)c1ccc([N+](=O)[O-])cc1 | 8 | 0 | -4 | -5 | -4 | . | .
C[C@H](CO)N1C[C@H](C)[C@@H](CN(C)C(=O)Nc2ccc(C(F)(F)F)cc2)Oc2ccc(NC(=O)Cc3ccccc3)cc2C1=O | 3 | 1 | 16* | 16 | 3 | 17 | 9.6*
ON=C(c1ccccc1)c1ccc2c3c(cccc13)CC2 | -3 | 0 | 12* | 2 | -3 | 20* | 9.0*
O=c1c2ccccc2n(Cc2ccno2)n1[C@@H](Cc1ccccc1)Cn1cc(C2CCCC2)nn1 | -37 | 0 | -103 | -350 | -54 | . | .
CNC(=O)C(=O)Nc1cc2c3c(c1)C(C)C(=O)N3CCC2 (stereo not drawn) | -5 | 0 | -3 | -1 | -27 | . | .
COc1ccc(NC(=O)c2nc(C)c(C3(C)CC(c4cccnc4)=NO3)s2)cc1 (stereo not drawn) | -1 | 1 | 11* | 11 | -7 | 18 | 10*
O=C1CC(c2ccco2)CC(O)=C1C=Nc1cc(Cl)ccc1O (stereo not drawn) | -158 | -1 | 11* | 18 | -212 | -30 | -6
CCOC(=O)CNc1ncc([N+](=O)[O-])cc1C#N | 5 | 0 | 3 | -9 | 1 | . | .
